# Assay results taken from the supplement of paper PMC4840960.
# Assays:
# [1] = tested on: E18 rat cortical neuron-glia co-culture; assay: fiber score / MBP score (myelination specific beyond OL differentiation) (ratio); higher = more myelination-specific MBP alignment; conditions: treatment time: 8 days (DIV5-DIV13)
# Method in brief: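 The measure is the ratio of fiber score to MBP score, where fiber score is continuous MBP fiber length per Olig2+ nucleus and MBP score is thresholded MBP area × intensity per Olig2+ nucleus. Primary E18 rat cortical co-cultures received library compounds at 1 or 5 µM in myelination medium from DIV5 to DIV13, then were fixed in 4 % paraformaldehyde and stained for MBP, Olig2 and DAPI before analysis of four 10X fields per well in duplicate wells.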
# [2] = tested on: E18 rat cortical neuron-glia co-culture; assay: myelination (MBP fiber length per Olig2+ nucleus), % of 1 µM DAPT response (DMSO = 0) (% of DAPT); higher = more myelination, active = 50 or more; conditions: treatment time: 8 days (DIV5-DIV13)
# Method in brief: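 The myelination value was the continuous straight MBP fiber length per Olig2+ nucleus, scaled between 0.1 % DMSO (0) and a 1 µM positive control (100). It was measured in primary E18 rat cortical co-cultures treated with library compounds at 1 or 5 µM in myelination medium from DIV5 through DIV13. Cells were fixed in 4 % paraformaldehyde and stained for MBP, Olig2 and DAPI, and four 10X fields per well were imaged in duplicate wells.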
smiles,measurement,setting,value
CNC(=C[N+](=O)[O-])NCCSCc1csc(CN(C)C)n1 [Nizatidine],fiber score / MBP score,[1]; 1 µM,0.895
same,fiber score / MBP score,[1]; 5 µM,0.816
same,myelination,[2]; 1 µM,-8.02 (inactive)
same,myelination,[2]; 5 µM,-29.5 (inactive)
O=C1CCC(N2C(=O)c3ccccc3C2=O)C(=O)N1 (centres undefined) [Thalidomide],fiber score / MBP score,[1]; 1 µM,1.07
same,fiber score / MBP score,[1]; 5 µM,1.14
same,myelination,[2]; 1 µM,1.07 (inactive)
same,myelination,[2]; 5 µM,4.71 (inactive)
C[C@@H]1C[C@H]2[C@@H]3CCC4=CC(=O)C=C[C@]4(C)[C@@]3(F)[C@@H](O)C[C@]2(C)[C@@]1(O)C(=O)CO [Dexamethazone],fiber score / MBP score,[1]; 1 µM,0.866
same,fiber score / MBP score,[1]; 5 µM,0.845
same,myelination,[2]; 1 µM,-1.63 (inactive)
same,myelination,[2]; 5 µM,-0.917 (inactive)
Nc1ncn([C@@H]2O[C@H](CO)[C@@H](O)[C@H]2O)c(=O)n1 [Azacitidine],fiber score / MBP score,[1]; 1 µM,0.686
same,fiber score / MBP score,[1]; 5 µM,0.777
same,myelination,[2]; 1 µM,3.99 (inactive)
same,myelination,[2]; 5 µM,12.8 (inactive)
CC(=O)[C@H]1CC[C@H]2[C@@H]3C[C@H](C)C4=CC(=O)CC[C@]4(C)[C@H]3[C@@H](O)C[C@]12C [Medrysone],fiber score / MBP score,[1]; 1 µM,1.11
same,fiber score / MBP score,[1]; 5 µM,1.1
same,myelination,[2]; 1 µM,5.47 (inactive)
same,myelination,[2]; 5 µM,6.18 (inactive)
Cn1cnc([N+](=O)[O-])c1Sc1ncnc2[nH]cnc12 [Azathioprine],fiber score / MBP score,[1]; 1 µM,0.762
same,fiber score / MBP score,[1]; 5 µM,0.822
same,myelination,[2]; 1 µM,-10.3 (inactive)
same,myelination,[2]; 5 µM,-32.9 (inactive)
Cc1occc(=O)c1O [Maltol],fiber score / MBP score,[1]; 1 µM,0.739
same,fiber score / MBP score,[1]; 5 µM,0.672
same,myelination,[2]; 1 µM,-10.1 (inactive)
same,myelination,[2]; 5 µM,-13.4 (inactive)
CC(C)/N=c1\cc2n(-c3ccc(Cl)cc3)c3ccccc3nc-2cc1Nc1ccc(Cl)cc1 [Clofazimine],fiber score / MBP score,[1]; 1 µM,0.742
same,fiber score / MBP score,[1]; 5 µM,0.962
same,myelination,[2]; 1 µM,-9.19 (inactive)
same,myelination,[2]; 5 µM,-8.06 (inactive)
CC[C@@H](CO)NCCN[C@@H](CC)CO [Ethambutol],fiber score / MBP score,[1]; 1 µM,0.781
same,fiber score / MBP score,[1]; 5 µM,0.753
same,myelination,[2]; 1 µM,-5.28 (inactive)
same,myelination,[2]; 5 µM,-6.9 (inactive)
CNC[C@H](O)c1ccc(O)c(O)c1 [Epinephrine],fiber score / MBP score,[1]; 1 µM,0.884
same,fiber score / MBP score,[1]; 5 µM,3.29
same,myelination,[2]; 1 µM,2.28 (inactive)
same,myelination,[2]; 5 µM,38.8 (inactive)
OCc1cccnc1 [Nicotinyl Alcohol],fiber score / MBP score,[1]; 1 µM,0.641
same,fiber score / MBP score,[1]; 5 µM,0.687
same,myelination,[2]; 1 µM,-10.3 (inactive)
same,myelination,[2]; 5 µM,-10.1 (inactive)
COc1cc(-c2ccc(=O)[nH]n2)ccc1OC(F)F [Zardaverine],fiber score / MBP score,[1]; 1 µM,0.581
same,fiber score / MBP score,[1]; 5 µM,0.397
same,myelination,[2]; 1 µM,-34.6 (inactive)
same,myelination,[2]; 5 µM,-42.4 (inactive)
CC1=Nc2ccc(Cl)cc2S(=O)(=O)N1 [Diazoxide],fiber score / MBP score,[1]; 1 µM,1.25
same,fiber score / MBP score,[1]; 5 µM,0.573
same,myelination,[2]; 1 µM,5.81 (inactive)
same,myelination,[2]; 5 µM,-18.4 (inactive)
CCc1ccc(CCOc2ccc(CC3SC(=O)NC3=O)cc2)nc1 (centres undefined) [Pioglitazone],fiber score / MBP score,[1]; 1 µM,0.868
same,fiber score / MBP score,[1]; 5 µM,0.501
same,myelination,[2]; 1 µM,-2.52 (inactive)
same,myelination,[2]; 5 µM,-17.1 (inactive)
CC(=O)CC(c1ccccc1)c1c(O)c2ccccc2oc1=O (centres undefined) [Warfarin],fiber score / MBP score,[1]; 1 µM,0.617
same,fiber score / MBP score,[1]; 5 µM,0.623
same,myelination,[2]; 1 µM,-6.64 (inactive)
same,myelination,[2]; 5 µM,-6.48 (inactive)
CNC(=N)NCCC[C@H](N)C(=O)O,fiber score / MBP score,[1]; 1 µM,0.684
same,fiber score / MBP score,[1]; 5 µM,0.854
same,myelination,[2]; 1 µM,-37.1 (inactive)
same,myelination,[2]; 5 µM,-9.76 (inactive)
CC[N+](C)(C)c1cccc(O)c1 [Edrophonium],fiber score / MBP score,[1]; 1 µM,0.813
same,fiber score / MBP score,[1]; 5 µM,0.982
same,myelination,[2]; 1 µM,-6.47 (inactive)
same,myelination,[2]; 5 µM,0.577 (inactive)
O=C(c1ccc(F)cc1)C1CCN(CCn2c(=S)[nH]c3ccccc3c2=O)CC1 [Altanserin],fiber score / MBP score,[1]; 1 µM,0.994
same,fiber score / MBP score,[1]; 5 µM,0.605
same,myelination,[2]; 1 µM,0.872 (inactive)
same,myelination,[2]; 5 µM,-16.1 (inactive)
Cc1ccc(C)c(OCCCC(C)(C)C(=O)O)c1 [Gemfibrozil],fiber score / MBP score,[1]; 1 µM,0.476
same,fiber score / MBP score,[1]; 5 µM,0.995
same,myelination,[2]; 1 µM,-13.7 (inactive)
same,myelination,[2]; 5 µM,-7.17 (inactive)
CCc1cccc2c3c([nH]c12)C(CC)(CC(=O)O)OCC3 (centres undefined) [Etodolac],fiber score / MBP score,[1]; 1 µM,0.706
same,fiber score / MBP score,[1]; 5 µM,1.38
same,myelination,[2]; 1 µM,-10.5 (inactive)
same,myelination,[2]; 5 µM,16.1 (inactive)
CCOC(=O)C1=C(C)NC(C)=C(C(=O)OC)C1c1cccc(Cl)c1Cl (centres undefined) [Felodipine],fiber score / MBP score,[1]; 1 µM,1.27
same,fiber score / MBP score,[1]; 5 µM,0.858
same,myelination,[2]; 1 µM,20.4 (inactive)
same,myelination,[2]; 5 µM,8.21 (inactive)
CC(=O)S[C@@H]1CC2=CC(=O)CC[C@]2(C)[C@H]2CC[C@@]3(C)[C@@H](CC[C@@]34CCC(=O)O4)[C@H]12 [Spironolactone],fiber score / MBP score,[1]; 1 µM,0.765
same,fiber score / MBP score,[1]; 5 µM,1.22
same,myelination,[2]; 1 µM,-5.5 (inactive)
same,myelination,[2]; 5 µM,6.33 (inactive)
CC(=O)Oc1ccccc1C(=O)Nc1ncc([N+](=O)[O-])s1 [Nitazoxanide],fiber score / MBP score,[1]; 1 µM,1.18
same,fiber score / MBP score,[1]; 5 µM,1.61
same,myelination,[2]; 1 µM,4.89 (inactive)
same,myelination,[2]; 5 µM,91.6 (active)
O=C1c2cccc3c2[C@H](CCC3)CN1[C@@H]1CN2CCC1CC2 [Palonosetron],fiber score / MBP score,[1]; 1 µM,0.728
same,fiber score / MBP score,[1]; 5 µM,0.587
same,myelination,[2]; 1 µM,-11.1 (inactive)
same,myelination,[2]; 5 µM,-11.5 (inactive)
O=C1NC(C(=O)O)CS1 (centres undefined) [2-oxothiazolidine-4-carboxylic acid],fiber score / MBP score,[1]; 1 µM,0.704
same,fiber score / MBP score,[1]; 5 µM,0.758
same,myelination,[2]; 1 µM,-34.3 (inactive)
same,myelination,[2]; 5 µM,-59.9 (inactive)
CC(C)NCC(O)c1cc(O)cc(O)c1 (centres undefined) [Metaproterenol],fiber score / MBP score,[1]; 1 µM,0.313
same,fiber score / MBP score,[1]; 5 µM,0.371
same,myelination,[2]; 1 µM,-16.5 (inactive)
same,myelination,[2]; 5 µM,-14.3 (inactive)
